This passage reports IFI results from ChEMBL document CHEMBL1156829.

Where “and” joins values, the source holds several entries; their conditions need not be identical. Equal entries are not always repeated. In all, about 5,400 compounds were measured (“IFI”: median about 2, highest 2% from about 22 on). For the sample, the highest values were picked, then their nearest neighbours and some compounds at random.

The experiment can be described thus: NOVARTIS: Inhibition Frequency Index (IFI) - the number of HTS assays where a compound showed > 50% inhibition/induction, expressed as a percentage of the number of assays in which the compound was tested. In kind it is functional.
Take GNF-Pf-448, CHEMBL580641: the IFI turned out to be 30%.

GNF-Pf-2945, CHEMBL581676: the IFI worked out at 1.82%.

As to GNF-Pf-1437, CHEMBL576411, the IFI was 14.3%.

In turn, `CCOC(=O)c1c(C)[n+](-c2ccc(C)cc2)c(CC)c2cc(OC)c(OC)cc12` returned an IFI of 2.29%.

On to `NCCC(=O)N1CC(c2ccccc2)c2ccccc2C1CN1CCCCC1` (centres undefined), for which the IFI was 4.22%.

`CC(=O)N(C1=C(N2CCCC2)C(=O)c2ccccc2C1=O)c1ccc(F)cc1` came in with an IFI of 8.11%.

As for `CC(=O)N(C1=C(N(C)C)C(=O)c2ccccc2C1=O)c1cc(C)cc(C)c1`, the IFI amounted to 15.4%.

In turn, `c1cncc(-c2nc3cc(-c4ccc5[nH]c(-c6cccnc6)nc5c4)ccc3[nH]2)c1` gave an IFI of 5.56%.

Take `CCC(c1nc2ccccc2c(=O)n1-c1ccc(F)c(Cl)c1)N(CCc1ccccc1)C(=O)COc1ccccc1` (centres undefined): the IFI was determined as 1.87%.

`O=C(Nc1ccc2oc(-c3cccc4ccccc34)nc2c1)c1ccc([N+](=O)[O-])o1` displayed an IFI of 7.14%.

For `CC[C@@H](C(=O)[C@@H](C)[C@@H](O)[C@H](C)CCc1ccc(C)c(O)c1C(=O)O)[C@H]1O[C@](CC)([C@H]2CC[C@](O)(CC)[C@@H](C)O2)C[C@@H]1C`, the IFI is 26.9%.

`CCCCNC(=O)c1nn(-c2ccc(OC)cc2)c(=O)c2ccccc12` yielded an IFI of 2.35%.

The molecule `COc1ccc(OC)c(C2CC(=O)C3=C(C2)NC(=O)CC3c2ccc([N+](=O)[O-])cc2)c1` (centres undefined) came in with an IFI of 0%.

`O=C(Nc1cccc(Cl)c1)c1cc2ccccc2cc1O` displayed an IFI of 9.62%.

Molecule `CCSCCOC(=O)C1=C(C)NC2=C(C(=O)CCC2)C1c1ccc(OC)c(Br)c1` (centres undefined) displayed an IFI of 2.33%.

On to `CCN1/C(=C/c2sc3ccccc3[n+]2CC)C=Cc2cc(NC(C)=O)ccc21`, for which the IFI is 7.69%.

For `CCOC(=O)c1ccc2c(c1)[n+](CC)c(/C=C/N(C)c1ccccc1)n2CC`, the IFI was found to be 7.41%.

In turn, `CCN1C=C(c2ccc(C)cc2)S/C1=C\c1sc2ccccc2[n+]1C` had an IFI of 14.7%.

`O=C(Nc1c2ccccc2nc2ccccc12)c1cc(Cl)ccc1O` gave an IFI of 3.03%.

On to `COc1ccc2cc(CNCCc3cccc(Cl)c3)c(N3CCC(=O)N(CCN(C)C)CC3)nc2c1`, for which the IFI stood at 9.73%.

`CC[n+]1c(/C=C(C)/C=C2\Sc3ccccc3N2CCO)sc2ccccc21` showed an IFI of 7.69%.

In the case of `CC(C)C[C@@H]1NC(=O)[C@@H](CC(C)C)NC(=O)[C@H](C(C)C)NC(=O)[C@H]2CSSC[C@@H](NC1=O)C(=O)N2`, the IFI is 25.9%.

`CC1CCN(S(=O)(=O)c2ccc(C(=O)Nc3sc4c(c3C(N)=O)CCN(C)C4)cc2)CC1` yielded an IFI of 0%.

`CCOc1ccccc1-n1c(SCC(=O)c2ccc(Cl)cc2)nc2[nH]ncc2c1=O` came in with an IFI of 1.16%.

`COc1ccc(-c2nc3cc(Cc4ccc5[nH]c(-c6ccc(OC)cc6)nc5c4)ccc3[nH]2)cc1` had an IFI of 25.7%.

In turn, `CN(C)c1ccc(/C=C/c2cccc(/C=C/c3ccc(N(C)C)cc3)[n+]2C)cc1` came in with an IFI of 25%.

In turn, `O=C1N(c2ccccc2)C[C@@H]2C[C@@H](c3ccc4nonc4c3)N3CCC[C@@]123` showed an IFI of 7.69%.

As to `O=C(Nc1ccc(NC(=O)c2ccco2)cc1Cl)c1ccccc1`, the IFI turned out to be 0%.

For `CCN1/C(=C/c2sc3ccc(OC)cc3[n+]2CC)C=Cc2cc(OC)ccc21`, the IFI was determined as 15.4%.

In the case of `COc1ccc(/C=C/c2nc(=O)c3ccccc3o2)cc1`, the IFI is 0%.

The molecule `CCOC(=O)C1=C(CC)NC2=C(C(=O)CC(C)(C)C2)C1c1ccccc1F` (centres undefined) gave an IFI of 4.6%.

For the molecule `CCCCCC[n+]1ccccc1C=Cc1ccc(N(C)C)cc1`, the IFI is 27.6%.

The molecule `CCN1/C(=C/C=C/C2=[N+](C)c3ccc(C)cc3C2(C)C)C=Cc2ccccc21` displayed an IFI of 28.6%.

`C1=C(c2ccc(CN3CCCCC3)cc2)N2CCN=C2c2ccccc21` had an IFI of 2.98%.

Turning to `CCC(=O)N1CCc2cc(Br)cc(S(=O)(=O)N3CC(C)CC(C)C3)c21` (centres undefined), the IFI amounted to 0%.

`CCN1C(=Cc2sc3ccc(OC)cc3[n+]2CC)C=Cc2ccccc21`: the IFI was 25%.

The molecule `CCCOC(=O)C1=C(C)NC2=C(C(=O)CC(c3ccc(OC)c(OC)c3)C2)C1c1ccc(O)c(OCC)c1` (centres undefined) gave an IFI of 0%.

Take `Nc1ccc(-c2cc(N)n(-c3ccc(Oc4ccccc4)c(S(=O)(=O)O)c3)n2)cc1`: the IFI was found to be 1.83%.

Take `CC(c1nc2ccccc2c(=O)n1C)N1CCN(C(=O)C(C)(C)C)CC1` (centres undefined): the IFI worked out at 0%.

Molecule `OCCCNc1cc(-c2ccnc(Nc3cccc(Cl)c3)n2)ccn1` displayed an IFI of 30.8%.

In the case of `c1ccc(Nc2nc(-c3ccccn3)cs2)nc1`, the IFI worked out at 18.1%.

Consider `CCCN(CCC)[P+](CCC)(c1ccc([P+](CCC)(N(CCC)CCC)N(CCC)CCC)cc1)N(CCC)CCC`, for which the IFI came out at 3.7%.

Molecule `Cc1ccc(Nc2nc(-c3ccccn3)cs2)cc1` came in with an IFI of 3.62%.

As to `O=C(C1=C(O)C(=O)N(CCCn2ccnc2)C1c1ccccc1[N+](=O)[O-])c1ccccc1` (centres undefined), the IFI was found to be 0%.

In the case of `CCn1c2ccccc2[n+]2c(C)cc(C)nc12`, the IFI was 7.14%.

The molecule `CCN(CC)CCNc1nc(/C=C/c2ccc(Cl)cc2)nc2cc3ccccc3cc12` came in with an IFI of 8.77%.

On to `CCOC(=O)N1CCN(C(=O)C(=O)NNC(=O)COc2ccc(Cl)cc2Br)CC1`, for which the IFI is 0%.

As to `CN(C)c1ccc(C(=Cc2cc(-c3ccccc3)cc(-c3ccccc3)[o+]2)c2ccc(N(C)C)cc2)cc1`, the IFI stood at 12.7%.

The molecule `Cc1ccc(S(=O)(=O)Oc2ccc(C=NN=C(N)N)cc2)cc1` had an IFI of 0%.

Take `O=C1c2ccccc2C(=O)c2c1ccc1nonc21`: the IFI worked out at 30.8%.

For the molecule `CCOc1ccc(C(=O)C(CCC(C[N+]2(C)CCCCCC2)C(=O)c2ccc(OCC)cc2)C[N+]2(C)CCCCCC2)cc1` (centres undefined), the IFI worked out at 0%.

For `CC[n+]1c(C=C2Sc3ccccc3N2CCO)sc2ccccc21`, the IFI came to 4.69%.

`CC1CCC(C(C)C)C(OC(=O)Cn2c(-c3ccccc3)[n+](C)c3ccccc32)C1` (centres undefined) gave an IFI of 13.1%.

`Nc1ccc(-c2nc3cc(-c4ccc5[nH]c(-c6ccc(N)cc6)nc5c4)ccc3[nH]2)cc1` came in with an IFI of 27.3%.

Regarding `CCC(/C=C1\Sc2ccc(OC)cc2N1CCCS(=O)(=O)O)=C\c1sc2ccc(OC)cc2[n+]1CCCS(=O)(=O)O`, the IFI is 22.7%.

As for `COc1cc2nc(NCC3CCCO3)n3nc(-c4ccccc4)nc3c2cc1OC` (centres undefined), the IFI worked out at 2.27%.

Take `COc1ccc(S(=O)(=O)N(C)CCCNc2ccnc3cc(Cl)ccc23)cc1`: the IFI turned out to be 10.2%.

`CCN1C(=Cc2sc3ccccc3[n+]2C)C=Cc2cccc(C)c21` showed an IFI of 23.1%.

`CCN(CC)c1ccc(C=NNC(=O)c2ccc(Nc3nc(-c4ccccc4)cs3)cc2)c(O)c1` had an IFI of 27.3%.

Regarding `COc1cccc(CNc2ncnc3sc(C(=O)NCC4COCCO4)c(C)c23)c1OC` (centres undefined), the IFI came to 1%.

`O=C1C(N2CCCCC2)=C(N2CCCCC2)C(=O)c2ccccc21`: the IFI was determined as 0%.

Turning to `COc1cccc2cc(-c3nc(-c4ccccc4)cs3)c(=O)oc12`, the IFI was determined as 6.45%.

Turning to `O=C(CSc1oc(-c2ccc(Cl)cc2)nc1[P+](c1ccccc1)(c1ccccc1)c1ccccc1)c1ccccc1`, the IFI was 21.4%.

The molecule `CCC(C)(C)c1ccc(Oc2ccc(NC(=O)c3ccc([N+](=O)[O-])o3)cc2)cc1` returned an IFI of 15.2%.

The molecule `CC(C)CN(C(C(=O)NC(CN1CCCC1)c1ccccc1)c1ccccc1)S(=O)(=O)c1ccccn1` (centres undefined) yielded an IFI of 1.96%.

`Cc1onc(-c2ccccc2)c1C(=O)N1CCC(CNc2c(-c3ccc(F)cc3)nc3ccccn23)CC1` registered an IFI of 5.56%.

In turn, `O=C(CN(CCN1CCOCC1)S(=O)(=O)c1ccccn1)N1CCN(C(c2ccccc2)c2ccccc2)CC1` showed an IFI of 0%.

The molecule `CCC(c1nc2ccccc2c(=O)n1CCOC)N1CCNCC1` (centres undefined) yielded an IFI of 3.31%.

`N#Cc1ccc(NC(=O)c2cc(Cl)ccc2O)cc1` yielded an IFI of 24.7%.

The molecule `CN(C)c1cc[n+](CC(=O)c2ccc(Cl)cc2)cc1` registered an IFI of 0%.

`OC1=C2C(=Nc3ccccc3SC2c2ccccc2)c2ccccc21` (centres undefined) showed an IFI of 2.25%.

Molecule `COc1cc2c(OC3OCC(OC)C(OC)C3O)c3c(c(-c4ccc5c(c4)OCO5)c2cc1OC)C(=O)OC3` (centres undefined) showed an IFI of 27.7%.

For `O=C(c1cccc([N+](=O)[O-])c1)c1ccc(Cl)c(Cl)c1`, the IFI was found to be 0%.

For `CC(=O)N(C)C1=C(N2CCOCC2)C(=O)c2ccccc2C1=O`, the IFI is 22.1%.

As for `CC12C(=O)N(c3cccc(C(=O)O)c3)C(=O)C1C1c3ccccc3C2c2ccccc21` (centres undefined), the IFI worked out at 0%.

In turn, `Cc1c(Cl)cccc1NC(=S)N(CCCN(C)c1ccccc1)Cc1cccn1Cc1ccc(Cl)cc1` came in with an IFI of 6.45%.

The molecule `CC1=C(CO)C(=O)O[C@@H]([C@@H](C)[C@H]2CC[C@H]3[C@@H]4C[C@H]5O[C@]56[C@@H](O)C=CC(=O)[C@]6(C)C4CC[C@]23C)C1` (some centres undefined) had an IFI of 32.1%.

`CC(=O)NC(CO)C(O)c1ccc([N+](=O)[O-])cc1` (centres undefined): the IFI worked out at 0%.

For the molecule `CCN(CC)c1scc(-c2ccc(Br)cc2)[s+]1`, the IFI came to 7.69%.

Consider `COc1ccc(-c2n(C)c3ccccc3[n+]2CC(=O)OC2CC(C)CCC2C(C)C)cc1` (centres undefined), for which the IFI was 22.7%.

The molecule `Cc1nc2ccc(Cl)cc2c(O)c1I` yielded an IFI of 0.752%.

`N#Cc1c(-c2ccccc2)cc(N2CCN(Cc3ccc(Cl)cc3)CC2)n2c1nc1ccccc12` yielded an IFI of 7.5%.

`CC(=O)N(C1=C(N(C)C)C(=O)c2ccccc2C1=O)c1ccc(F)cc1` gave an IFI of 31.1%.

Turning to `Cc1nc([P+](c2ccccc2)(c2ccccc2)c2ccccc2)c(N2CCCCC2)o1`, the IFI turned out to be 9.09%.

`c1ccc(Oc2ccc(Nc3nc4nonc4nc3Nc3ccc(Oc4ccccc4)cc3)cc2)cc1` registered an IFI of 0%.

As for `Cc1ccc(C)c(S(=O)(=O)N=C2C=C(SCC(=O)O)C(=O)c3ccccc32)c1`, the IFI was determined as 6.25%.

As to `CCC(c1nc2ccccc2c(=O)n1CC)N1CCN(C(=O)Nc2ccccc2C(F)(F)F)CC1` (centres undefined), the IFI came out at 2.08%.

The molecule `COC(=O)C1=CNC=C(C(=O)OC)C1c1cc(OC)c(OC)c(OC)c1` displayed an IFI of 2.38%.

As for `CCOc1ccc(-c2nc(NC(=O)CS(=O)(=O)c3ccccc3)sc2C)cc1`, the IFI worked out at 0%.

In the case of `CC[n+]1ccccc1C=Cc1ccc(N(C)C)cc1`, the IFI was 6.57% and 5.88%.

The molecule `CCOc1cccc2oc(=O)c(C(=O)Nc3cc(C(C)(C)C)on3)cc12` had an IFI of 0%.

`CCCN(C(=O)Nc1c(C(C)C)cccc1C(C)C)C(CC)c1nc2ccccc2c(=O)n1-c1cccc(C)c1` (centres undefined) gave an IFI of 0.943%.

`CCCCCC[P+](N(CCC)CCC)(N(CCC)CCC)N(CCC)CCC` had an IFI of 29.1%.

The molecule `C=CCC(=O)NC1CCN(CC(O)CN(Cc2ccccc2)S(=O)(=O)c2ccccc2)C1` (centres undefined) gave an IFI of 2.91%.
